# Results taken from the supplement of paper PMC12282887.
# ± gives the standard deviation of the averaged measurements.
# Assays:
# Assay in all cases: promoter activity interaction Z-score (Lux/OD deviation from empty-vector control); higher = stronger promoter induction by the compound
# [1] = tested on: E. coli BW25113 acrABp lux reporter
# How it was run: (§1)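 Four 1:2 dilutions of each compound were tested in biological duplicates on E. coli BW25113 carrying low-copy luxCDABE promoter reporters, either wild type or deleted for one of three genes. Cultures of 40 µl LB Lennox in 384-well plates were kept at 37°C and read for OD600 and luminescence every 30 min for 12 h. Integration windows were 0–8 h for wild type and 1–9 h for deletion strains, and wells under 10% of the median growth value were discarded. The score is a Z-transformed residual of growth-normalised luminescence relative to a control fit.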
# [2] = tested on: E. coli BW25113 marRABp lux reporter
# How it was run: as §1
# [3] = tested on: E. coli BW25113 micFp lux reporter
# How it was run: as §1
# [4] = tested on: E. coli BW25113 ompFp lux reporter
# How it was run: as §1
# [5] = tested on: E. coli BW25113 robp lux reporter
# How it was run: as §1
# [6] = tested on: E. coli BW25113 soxSp lux reporter
# How it was run: as §1
# [7] = tested on: E. coli BW25113 tolCp lux reporter
# How it was run: as §1
# [8] = 0.062 µg/ml, genetic background: wild type
# [9] = 0.062 µg/ml, genetic background: ΔmarA
# [10] = 0.062 µg/ml, genetic background: Δrob
# [11] = 0.062 µg/ml, genetic background: ΔsoxS
# [12] = 0.12 µg/ml, genetic background: wild type
# [13] = 0.12 µg/ml, genetic background: ΔmarA
# [14] = 0.12 µg/ml, genetic background: Δrob
# [15] = 0.12 µg/ml, genetic background: ΔsoxS
# [16] = 0.25 µg/ml, genetic background: wild type
# [17] = 0.25 µg/ml, genetic background: ΔmarA
# [18] = 0.25 µg/ml, genetic background: Δrob
# [19] = 0.25 µg/ml, genetic background: ΔsoxS
# [20] = 0.49 µg/ml, genetic background: wild type
# [21] = 0.49 µg/ml, genetic background: ΔmarA
# [22] = 0.49 µg/ml, genetic background: Δrob
# [23] = 0.49 µg/ml, genetic background: ΔsoxS
smiles,measurement,setting,value
CN(C)c1ccc(O)c2c1C[C@H]1C[C@H]3[C@H](N(C)C)C(O)=C(C(N)=O)C(=O)[C@@]3(O)C(O)=C1C2=O [Minocycline],promoter activity interaction Z-score,[1]; [8],-0.0516 ± 0.1
same,promoter activity interaction Z-score,[1]; [9],0.0987 ± 0.99
same,promoter activity interaction Z-score,[1]; [10],0.189 ± 0.07
same,promoter activity interaction Z-score,[1]; [11],-0.577 ± 0.76
same,promoter activity interaction Z-score,[1]; [12],0.0573 ± 0.042
same,promoter activity interaction Z-score,[1]; [13],0.356 ± 1.1
same,promoter activity interaction Z-score,[1]; [14],0.339 ± 0.34
same,promoter activity interaction Z-score,[1]; [15],0.263 ± 0.16
same,promoter activity interaction Z-score,[1]; [16],0.223 ± 0.18
same,promoter activity interaction Z-score,[1]; [17],0.273 ± 0.88
same,promoter activity interaction Z-score,[1]; [18],0.387 ± 0.58
same,promoter activity interaction Z-score,[1]; [19],0.196 ± 0.47
same,promoter activity interaction Z-score,[1]; [20],2.47 ± 0.56
same,promoter activity interaction Z-score,[1]; [21],0.55 ± 0.59
same,promoter activity interaction Z-score,[1]; [22],2.62 ± 0.41
same,promoter activity interaction Z-score,[1]; [23],2.95 ± 1.3
same,promoter activity interaction Z-score,[2]; [8],-0.0844 ± 0.21
same,promoter activity interaction Z-score,[2]; [9],0.0361 ± 0.21
same,promoter activity interaction Z-score,[2]; [10],0.129 ± 0.094
same,promoter activity interaction Z-score,[2]; [11],-0.0813 ± 0.0076
same,promoter activity interaction Z-score,[2]; [12],0.341 ± 0.081
same,promoter activity interaction Z-score,[2]; [13],0.0649 ± 0.098
same,promoter activity interaction Z-score,[2]; [14],0.115 ± 0.4
same,promoter activity interaction Z-score,[2]; [15],0.221 ± 0.22
same,promoter activity interaction Z-score,[2]; [16],0.449 ± 0.55
same,promoter activity interaction Z-score,[2]; [17],0.264 ± 0.17
same,promoter activity interaction Z-score,[2]; [18],0.436 ± 0.19
same,promoter activity interaction Z-score,[2]; [19],0.173 ± 0.13
same,promoter activity interaction Z-score,[2]; [20],3.58 ± 0.53
same,promoter activity interaction Z-score,[2]; [21],3.1 ± 1.2
same,promoter activity interaction Z-score,[2]; [22],1.07 ± 0.62
same,promoter activity interaction Z-score,[2]; [23],2.67 ± 0.47
same,promoter activity interaction Z-score,[3]; [8],0.172 ± 0.028
same,promoter activity interaction Z-score,[3]; [9],-0.151 ± 0.19
same,promoter activity interaction Z-score,[3]; [10],0.0108 ± 0.022
same,promoter activity interaction Z-score,[3]; [11],-0.429 ± 0.019
same,promoter activity interaction Z-score,[3]; [12],0.33 ± 0.72
same,promoter activity interaction Z-score,[3]; [13],-0.0481 ± 0.0079
same,promoter activity interaction Z-score,[3]; [14],-0.075 ± 0.12
same,promoter activity interaction Z-score,[3]; [15],0.127 ± 0.026
same,promoter activity interaction Z-score,[3]; [16],0.933 ± 0.82
same,promoter activity interaction Z-score,[3]; [17],-0.106 ± 0.069
same,promoter activity interaction Z-score,[3]; [18],0.138 ± 0.07
same,promoter activity interaction Z-score,[3]; [19],-0.0781 ± 0.17
same,promoter activity interaction Z-score,[3]; [20],1.77 ± 1.9
same,promoter activity interaction Z-score,[3]; [21],0.182 ± 0.15
same,promoter activity interaction Z-score,[3]; [22],0.0732 ± 0.00089
same,promoter activity interaction Z-score,[3]; [23],0.743 ± 0.81
same,promoter activity interaction Z-score,[4]; [8],0.0637 ± 0.43
same,promoter activity interaction Z-score,[4]; [9],-0.699 ± 0.25
same,promoter activity interaction Z-score,[4]; [10],0.129 ± 0.49
same,promoter activity interaction Z-score,[4]; [11],-0.457 ± 0.12
same,promoter activity interaction Z-score,[4]; [12],0.41 ± 0.83
same,promoter activity interaction Z-score,[4]; [13],0.0821 ± 0.38
same,promoter activity interaction Z-score,[4]; [14],0.365 ± 0.77
same,promoter activity interaction Z-score,[4]; [15],0.49 ± 0.25
same,promoter activity interaction Z-score,[4]; [16],0.511 ± 0.43
same,promoter activity interaction Z-score,[4]; [17],-0.386 ± 0.46
same,promoter activity interaction Z-score,[4]; [18],0.978 ± 0.71
same,promoter activity interaction Z-score,[4]; [19],0.461 ± 0.59
same,promoter activity interaction Z-score,[4]; [20],1.65 ± 0.69
same,promoter activity interaction Z-score,[4]; [21],1.7 ± 0.75
same,promoter activity interaction Z-score,[4]; [22],1.71 ± 1.5
same,promoter activity interaction Z-score,[4]; [23],2.93 ± 0.19
same,promoter activity interaction Z-score,[5]; [8],-0.379 ± 0.35
same,promoter activity interaction Z-score,[5]; [9],-0.0848 ± 0.76
same,promoter activity interaction Z-score,[5]; [10],0.746 ± 0.51
same,promoter activity interaction Z-score,[5]; [11],-0.6221 ± 0.0048
same,promoter activity interaction Z-score,[5]; [12],0.195 ± 0.02
same,promoter activity interaction Z-score,[5]; [13],0.369 ± 0.11
same,promoter activity interaction Z-score,[5]; [14],0.83 ± 0.12
same,promoter activity interaction Z-score,[5]; [15],0.357 ± 0.091
same,promoter activity interaction Z-score,[5]; [16],0.736 ± 1.1
same,promoter activity interaction Z-score,[5]; [17],0.349 ± 0.033
same,promoter activity interaction Z-score,[5]; [18],1.12 ± 0.15
same,promoter activity interaction Z-score,[5]; [19],-0.142 ± 0.44
same,promoter activity interaction Z-score,[5]; [20],0.715 ± 0.67
same,promoter activity interaction Z-score,[5]; [21],0.586 ± 0.056
same,promoter activity interaction Z-score,[5]; [22],0.685 ± 1.6
same,promoter activity interaction Z-score,[5]; [23],0.64 ± 1.7
same,promoter activity interaction Z-score,[6]; [8],0.269 ± 0.16
same,promoter activity interaction Z-score,[6]; [9],-0.245 ± 0.04
same,promoter activity interaction Z-score,[6]; [10],0.0739 ± 0.0036
same,promoter activity interaction Z-score,[6]; [11],-0.185 ± 0.069
same,promoter activity interaction Z-score,[6]; [12],0.291 ± 0.56
same,promoter activity interaction Z-score,[6]; [13],0.0029 ± 0.014
same,promoter activity interaction Z-score,[6]; [14],-0.102 ± 0.055
same,promoter activity interaction Z-score,[6]; [15],0.203 ± 0.098
same,promoter activity interaction Z-score,[6]; [16],0.499 ± 0.44
same,promoter activity interaction Z-score,[6]; [17],-0.0485 ± 0.1
same,promoter activity interaction Z-score,[6]; [18],0.0791 ± 0.26
same,promoter activity interaction Z-score,[6]; [19],-0.114 ± 0.015
same,promoter activity interaction Z-score,[6]; [20],0.538 ± 0.72
same,promoter activity interaction Z-score,[6]; [21],0.583 ± 0.97
same,promoter activity interaction Z-score,[6]; [22],0.542 ± 0.91
same,promoter activity interaction Z-score,[6]; [23],0.336 ± 0.25
same,promoter activity interaction Z-score,[7]; [8],-0.706 ± 0.049
same,promoter activity interaction Z-score,[7]; [9],-0.479 ± 0.52
same,promoter activity interaction Z-score,[7]; [10],-0.423 ± 0.84
same,promoter activity interaction Z-score,[7]; [11],-0.991 ± 0.75
same,promoter activity interaction Z-score,[7]; [12],0.000824 ± 0.27
same,promoter activity interaction Z-score,[7]; [13],-0.0931 ± 0.19
same,promoter activity interaction Z-score,[7]; [14],-0.00328 ± 1.2
same,promoter activity interaction Z-score,[7]; [15],0.557 ± 0.39
same,promoter activity interaction Z-score,[7]; [16],-0.22 ± 0.98
same,promoter activity interaction Z-score,[7]; [17],-0.201 ± 0.28
same,promoter activity interaction Z-score,[7]; [18],0.646 ± 0.087
same,promoter activity interaction Z-score,[7]; [19],-0.226 ± 0.84
same,promoter activity interaction Z-score,[7]; [20],-0.114 ± 0.25
same,promoter activity interaction Z-score,[7]; [21],0.0123 ± 0.63
same,promoter activity interaction Z-score,[7]; [22],0.966 ± 0.27
same,promoter activity interaction Z-score,[7]; [23],0.526 ± 0.79
